This passage reports growth results from PubChem BioAssay (NCI).

Compounds without any hit were thinned out: in the full panel of roughly 83,000, 20% have a hit.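 The test compound was applied at a single concentration to cells in 96-well plates for 48 hours, and percent growth was recorded.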 A number with no mark means an inactive call. Calls of active or inactive are those of the source. Rule for the calls: active = growth percent below 10; inactive = the rest.

Among the test systems are DU-145 prostate; K-562 leukemia; MALME-3M melanoma; MDA-MB-231 breast; RXF 393 renal; SF-268 CNS; SF-295 CNS; SF-539 CNS; UACC-257 melanoma; M14 melanoma; HCT-15 colon; HT29 colon; SNB-75 CNS; SNB-19 CNS; U251 CNS; SK-MEL-5 melanoma; UACC-62 melanoma; LOX IMVI melanoma; SK-MEL-28 melanoma; PC-3 prostate.
What all share (assay): NCI-60 one-dose screen, 48 h (100 = growth as untreated, 0 = no growth, -100 = all killed)
Holding throughout (settings): 10 µM unless noted

In the case of `CC(=O)Nc1ccc2nc3ccc(NC(C)=O)cc3[n+](-c3ccccc3)c2c1`, the growth with DU-145 prostate is 117%; with K-562 leukemia, 57.1%; in the assay on MALME-3M melanoma, 115%; with MDA-MB-231 breast, 66.3%; with RXF 393 renal it was 101%; with SF-268 CNS, 97.5%. In addition, the growth in the assay with SF-295 CNS is 121%; with SF-539 CNS, 89.3%; with UACC-257 melanoma, 94.5%; in the assay on M14 melanoma it was 107%; with HCT-15 colon it was 104%; in the assay with HT29 colon, 115%. Moreover, the growth with SNB-75 CNS is 82.2%; with SNB-19 CNS, 94.2%; with U251 CNS, 109%; with SK-MEL-5 melanoma, 96.3%; with UACC-62 melanoma, 103%; in the assay with LOX IMVI melanoma, 96.8%. For the same compound, in the assay on SK-MEL-28 melanoma, the growth was 166%.
On to `CCN1c2ccccc2C(Cl)(c2ccc(N(C)C)cc2)c2ccccc21`, for which the growth with DU-145 prostate is 74.1%; in the assay with K-562 leukemia, 60.8%; in the assay on MALME-3M melanoma it was 9.82% (active); in the assay with MDA-MB-231 breast, 70.3%; with RXF 393 renal, 59.4%; with SF-268 CNS, 54.2%. Further, the growth with SF-295 CNS is 88.4%; in the assay with SF-539 CNS, 93.7%; in the assay on UACC-257 melanoma, 70.3%; with M14 melanoma, 72.9%; in the assay with HCT-15 colon, 73.6%; with HT29 colon it was 3.81% (active). Moreover, the growth was 68.5% in the assay on SNB-75 CNS; 53.8% in the assay with SNB-19 CNS; 19.5% in the assay on U251 CNS; 78.9% in the assay with SK-MEL-5 melanoma; 51.6% in the assay with UACC-62 melanoma; 18.9% in the assay with LOX IMVI melanoma. The growth with SK-MEL-28 melanoma was 86.2%.
Turning to `CCN(CC)CCCC(C)Nc1c2ccc(C)cc2nc2ccc(OC)cc12` (stereo unspecified), the growth in the assay with DU-145 prostate is 4.05% (active); in the assay on K-562 leukemia it was 4.22% (active); in the assay with MALME-3M melanoma it was 53.3%; in the assay on MDA-MB-231 breast, 41.9%; in the assay with RXF 393 renal, 23.7%; in the assay on SF-268 CNS it was 39.4%. The growth was 8.67% (active) with SF-295 CNS; 10.2% in the assay with SF-539 CNS; -76% (active) in the assay on UACC-257 melanoma; -10.2% (active) in the assay on M14 melanoma; 18.2% with HCT-15 colon; -26.1% (active) with HT29 colon. Moreover, the growth was 41% in the assay with SNB-75 CNS; 31.2% in the assay with U251 CNS; 30.9% in the assay on PC-3 prostate; 82.1% in the assay on SK-MEL-5 melanoma; 74.4% in the assay on UACC-62 melanoma; -70.8% (active) in the assay with LOX IMVI melanoma. The growth in the assay with SK-MEL-28 melanoma was 62.1%.
In the case of `CC1(C)CC[C@]23CC[C@]4(C)[C@H](CC[C@@H]5[C@@]6(C)C/C(=C/c7cccnc7)C(=O)C(C)(C)[C@@H]6CC[C@]54C)[C@H]2[C@H]1OC3=O`, the growth in the assay on DU-145 prostate was 56.9% [100 µM]; with K-562 leukemia it was 33% [100 µM]; in the assay with MALME-3M melanoma, 31.2% [100 µM]; in the assay with MDA-MB-231 breast, 35.8% [100 µM]; in the assay with RXF 393 renal, 38.8% [100 µM]; with SF-268 CNS, 66.3% [100 µM]. In addition, the growth was 46.7% [100 µM] in the assay on SF-295 CNS; 63.2% [100 µM] in the assay on SF-539 CNS; 31.9% [100 µM] with UACC-257 melanoma; 52.1% [100 µM] in the assay with M14 melanoma; 42.7% [100 µM] in the assay with HCT-15 colon; 23.2% [100 µM] with HT29 colon. Also, the growth with SNB-75 CNS is 19.8% [100 µM]; with U251 CNS it was 34% [100 µM]; with PC-3 prostate it was 29.8% [100 µM]; in the assay with SK-MEL-5 melanoma, -44.4% [100 µM] (active); in the assay on UACC-62 melanoma, 28.4% [100 µM]; in the assay with LOX IMVI melanoma, 29.2% [100 µM]. Moreover, in the assay on SK-MEL-28 melanoma, the growth was 21.4% [100 µM].
For `COc1cc2c(c(OC)c1OC)-c1cc(I)c(O)cc1[C@@H](NC(C)=O)CC2`, the growth is 16.9% in the assay with DU-145 prostate; 25.6% in the assay with K-562 leukemia; 80.2% in the assay on MALME-3M melanoma; 7.04% (active) in the assay on MDA-MB-231 breast; 37.7% with RXF 393 renal; 8.91% (active) with SF-268 CNS. Also, the growth in the assay with SF-295 CNS is 22.4%; in the assay with SF-539 CNS, -27.8% (active); with UACC-257 melanoma, 61.9%; with M14 melanoma, 14.4%; in the assay on HCT-15 colon, 4.21% (active); in the assay with HT29 colon it was 10.8%. In addition, the growth in the assay with SNB-75 CNS is 28%; in the assay with U251 CNS it was 7.36% (active); with PC-3 prostate it was 28.8%; in the assay on SK-MEL-5 melanoma, -15.2% (active); in the assay with UACC-62 melanoma it was 17.8%; with LOX IMVI melanoma, 24.4%. For the same compound, the growth in the assay with SK-MEL-28 melanoma was 76.7%.
As for `NC(=O)c1c(NC(=O)COC(=O)Cc2ccccc2F)sc2c1CCC2`, the growth with DU-145 prostate was 104%; with K-562 leukemia, 139%; with MALME-3M melanoma, 109%; in the assay with MDA-MB-231 breast, 101%; in the assay on RXF 393 renal, 109%; in the assay with SF-268 CNS it was 99.6%. Moreover, the growth with SF-295 CNS is 129%; in the assay on SF-539 CNS it was 94.9%; in the assay with UACC-257 melanoma, 4.15% (active); in the assay with M14 melanoma, 105%; in the assay on HCT-15 colon, 104%; with HT29 colon, 117%. Besides, the growth is 106% with SNB-75 CNS; 101% in the assay on U251 CNS; 100% with PC-3 prostate; 91.1% in the assay on SK-MEL-5 melanoma; 97% in the assay with UACC-62 melanoma; 110% in the assay with LOX IMVI melanoma. Moreover, the growth with SK-MEL-28 melanoma was 97.2%.
On to `FC(F)(F)c1ccc2c(c1)Sc1ccccc1N2`, for which the growth was 97.1% in the assay on DU-145 prostate; 93.6% in the assay on K-562 leukemia; 100% with MALME-3M melanoma; 99.5% in the assay on MDA-MB-231 breast; 96.6% in the assay on RXF 393 renal; 92.9% with SF-268 CNS. Moreover, the growth was 97.2% with SF-295 CNS; 97.8% in the assay on SF-539 CNS; 112% with UACC-257 melanoma; 98.3% in the assay on M14 melanoma; 92.2% in the assay on HCT-15 colon; 102% in the assay on HT29 colon. The growth is 89% with SNB-75 CNS; 91.5% with U251 CNS; 93.9% with PC-3 prostate; 98.1% in the assay with SK-MEL-5 melanoma; 85.3% with UACC-62 melanoma; 110% in the assay with SK-MEL-28 melanoma.
As to `C=C(C)[C@@H]1CC[C@]2(C)[C@H](CC=C3[C@@H]4[C@@H](C)[C@H](C)CC[C@]4(C(N)=O)CC[C@]32C)[C@@]1(C)CCC#N`, the growth in the assay on DU-145 prostate was -0.419% [100 µM] (active); in the assay on K-562 leukemia, 7.42% [100 µM] (active); in the assay on MALME-3M melanoma, -65.5% [100 µM] (active); in the assay on MDA-MB-231 breast, -55.4% [100 µM] (active); with RXF 393 renal it was -72.2% [100 µM] (active); in the assay with SF-268 CNS, 15.2% [100 µM]. The growth with SF-295 CNS is 5.51% [100 µM] (active); with SF-539 CNS it was -63.1% [100 µM] (active); in the assay on UACC-257 melanoma, -11.4% [100 µM] (active); in the assay with M14 melanoma, -3.77% [100 µM] (active); with HCT-15 colon, 9.25% [100 µM] (active); in the assay on HT29 colon it was -32.6% [100 µM] (active). For the same compound, the growth is -5.4% [100 µM] (active) in the assay on SNB-75 CNS; -59.3% [100 µM] (active) in the assay with U251 CNS; 12.2% [100 µM] with PC-3 prostate; -87.9% [100 µM] (active) in the assay with SK-MEL-5 melanoma; -63.9% [100 µM] (active) in the assay on UACC-62 melanoma; -92.9% [100 µM] (active) with LOX IMVI melanoma. Further, the growth in the assay on SK-MEL-28 melanoma was -67.8% [100 µM] (active).
